From PubChem BioAssay come the findings set out here.

Assay [1] in a line: viability loss in pontine glioma line – cell-based, SU-DIPG-XVII, MIPE5.0, CellTiter-Glo, qHTS, dose response (AID 1347060; cut-off not given, nearly all actives have AC50 up to about 26 µM;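 for AC50: cells exposed to compound for 48 hours before viability readout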). To be noted: CellTiter-Glo ATP luminescence.
Assay [2] can be described thus: viability loss in pontine glioma line – cell-based, SU-DIPG-XIII, MIPE4.0, CellTiter-Glo, qHTS, dose response (AID 1347061; cut-off not given, nearly all actives have AC50 up to about 37 µM;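 note: cells exposed to compound for 48 hours before readout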). As to conditions: CellTiter-Glo ATP luminescence.
Assay [3] is described as follows: viability loss in pontine glioma line – cell-based, JHH-DIPG-1, MIPE4.0, CellTiter-Glo, qHTS, dose response (AID 1347062; cut-off not given, nearly all actives have AC50 up to about 27 µM;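 for AC50: cells exposed to compound for two days before readout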). As to conditions: JHH-DIPG-1 viability, CellTiter-Glo ATP luminescence.
A short description of assay [4]: viability loss in pontine glioma line – cell-based, SU-DIPG-IV, MIPE4.0, CellTiter-Glo, qHTS, dose response (AID 1347063; cut-off not given, nearly all actives have AC50 up to about 30 µM;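 note: compound exposure lasted 48 hours before the viability readout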). To be noted: CellTiter-Glo ATP luminescence.
The nature of assay [5]: viability loss in pontine glioma line – cell-based, SU-DIPG-XIII, MIPE5.0, CellTiter-Glo, qHTS, dose response (AID 1347064; cut-off not given, nearly all actives have AC50 up to about 23 µM;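 for AC50: cells exposed to compound for 48 hours before the viability read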). As to conditions: CellTiter-Glo ATP luminescence.
Assay [6] can be described thus: viability loss in pontine glioma line – cell-based, SU-DIPG-XXV, MIPE5.0, CellTiter-Glo, qHTS, dose response (AID 1347065; cut-off not given, nearly all actives have AC50 up to about 26 µM;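 note: cells exposed to compound for 48 hours before ATP readout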). To be noted: CellTiter-Glo ATP luminescence.
Assay [7] can be described thus: growth inhibition of DIPG cells – cell-based, MIPE4.0 library, CellTiter-Glo luminescence, qHTS (AID 1347066; cut-off not given, nearly all actives have AC50 up to about 30 µM;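 note: cells exposed to compound for 48 hours before readout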). As to conditions: SU-DIPG-VI viability, CellTiter-Glo ATP luminescence.
Assay [8] in a line: growth inhibition of DIPG cells – cell-based, MIPE5.0 library, qHTS (AID 1347068; cut-off not given, nearly all actives have IC50 up to about 30 µM;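 note: cells exposed to compound for 48 hours before viability readout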). As to conditions: SU-DIPG-XXV viability.
Assay [9] can be described thus: JHH-DIPG-1 glioma cell viability, MIPE5.0 library, CellTiter-Glo luminescence, qHTS (AID 1347067; cut-off not given, nearly all actives have AC50 up to about 26 µM;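 note: cells exposed to compound for 48 hours before readout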). To be noted: JHH-DIPG-1 glioma viability, CellTiter-Glo ATP luminescence.
Assay [10] in a line: viability loss with induced miR-34 in A549 – imaging, A549 dox-inducible miR-34, nuclei and caspase counts, primary screen (AID 1347080;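 active = compounds whose cell count with miR-34 switched on is under 0.7 times the count with it off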). As to conditions: A549 miR-34 inducible, Hoechst nuclei count, 48 h.
The nature of assay [11]: MELAS cybrid and Rieske KO viability enhancers – cell-based, MELAS cybrids, Rieske KO mouse fibroblasts, CellTiter-Glo, primary screen (AID 1508586;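 active = mean z-score across replicates of 1.96 or higher in either the MELAS or the Rieske mutant cell line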;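 note: z relative to plate mean and SD of compound and empty wells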). As to conditions: low glucose.
The nature of assay [12]: compounds altering HSF1 focus formation in cells – imaging, Selleck Cancer Library (AID 1347162; in the data active = plate-normalised HSF1 focus index below about 0.46). To be noted: human cells, HSF1 nuclear foci imaging, at 10 µM; SSMD: measured here: HSF1 foci SSMD mean; cell count: measured here: cell number; plate-normalised HSF1 focus index: stronger effect = lower value.
Assay [13] can be described thus: drug combination growth inhibition, ovarian cancer – cell-based, oncology-focused library, rucaparib conditional, profiling panel (AID 1508598). To be noted: patient-derived ovarian cancer cells, CellTiter-Glo viability, 144 h, stronger effect = lower value.
Where [14] appears, read: stronger effect = lower value, cell number ratio, induced over uninduced.
Where [15] appears, read: measured here: relative caspase fold change +Dox/-Dox.
[16] abbreviates: measured here: total cells with miR-34 induction, stronger effect = lower value.
The mark [17] stands for this setting: measured here: total cells without miR-34 induction.
Setting [18] is: MELAS cybrid survival, CellTiter-Glo 48 h, stronger effect = higher value.
The mark [19] stands for this setting: Rieske KO mouse fibroblast survival, CellTiter-Glo 72 h.

Results filed as inconclusive are left out. Active and inactive are the calls of the source.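 Rule for the calls, unless noted: active = normalized viability below 100% at a tested concentration; inactive = the rest.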

With `Cc1ccc(C(N)=O)cc1Nc1nccc(-c2cn(C(C)C)c3cnccc23)n1`, the concentration at half-maximal activity (AC50) in assay [1] was 9.34 µM (active); in [2], 18.7 µM (active); in assay [3], 9.35 µM (active); in assay [4], 8.33 µM (active); in [5], 11.8 µM (active); in assay [6], 7.42 µM (active). Also, the AC50 in [7] is 13.2 µM (active). For the same molecule, the half-maximal inhibitory concentration (IC50) in assay [8] is 11.8 µM (active).

For `COc1ccc(-n2nc(C(N)=O)c3c2C(=O)N(c2ccc(N4CCCCC4=O)cc2)CC3)cc1`, the outcome in assay [1], in assay [2], in assay [3], in assay [4], in assay [5] and in assay [6] was inactive. For the same molecule, the result in assay [7] and in [9] was inactive. Also, the fold change in assay [10] (setting [14]) is 0.908 (inactive); in [10] (setting [15]) it was 0.921. Also, the cell count in [10] (setting [16]) was 8080; in assay [10] (setting [17]), 8900. Also, the z-score in assay [11] (setting [18]) was -0.515 (inactive); in assay [11] (setting [19]) it was -0.309.

For the molecule `CC(=O)Nc1cccc(-n2c(=O)n(C3CC3)c(=O)c3c(Nc4ccc(I)cc4F)n(C)c(=O)c(C)c32)c1`, the AC50 is 0.0833 µM (active) in [1]; 0.235 µM (active) in assay [2]; 0.209 µM (active) in assay [3]; 3.32 µM (active) in assay [4]; 0.0833 µM (active) in [5]; 0.105 µM (active) in assay [6]. Besides, the AC50 in [9] was 0.0417 µM (active). Besides, the outcome in assay [7] was inactive. The fold change in assay [10] (setting [14]) is 1.15 (inactive); in assay [10] (setting [15]) it was 0.672. For the same molecule, the cell count in [10] (setting [16]) was 4330; in [10] (setting [17]) it was 3760; in assay [12] it was 6560. The same molecule gave an SSMD in [12] of 3.07. Also, the plate-normalised HSF1 focus index in [12] was 1.16 (inactive). For the same molecule, the results for the z-score in [11] (setting [18]) and in assay [11] (setting [19]) were -0.421 (inactive) and -0.112, respectively. For the same molecule, the viability in assay [13] (at 0.000305 µM, OCI-C5x cells, with rucaparib 10 µM, 100% = cells with rucaparib alone) was 123% (inactive); in [13] (at 0.000305 µM, OCI-C5x cells, without rucaparib), 120% (inactive); in assay [13] (at 0.000305 µM, OCI-P5x cells, with rucaparib 20 µM, 100% = cells with rucaparib alone) it was 109% (inactive); in assay [13] (at 0.000305 µM, OCI-P5x cells, without rucaparib), 102% (inactive); in assay [13] (at 0.00122 µM, OCI-C5x cells, with rucaparib 10 µM, 100% = cells with rucaparib alone) it was 102% (inactive); in assay [13] (at 0.00122 µM, OCI-C5x cells, without rucaparib), 122% (inactive). In addition, the viability in [13] (at 0.00122 µM, OCI-P5x cells, with rucaparib 20 µM, 100% = cells with rucaparib alone) is 89.6% (active); in assay [13] (at 0.00122 µM, OCI-P5x cells, without rucaparib), 89.5% (active); in assay [13] (at 0.00488 µM, OCI-C5x cells, with rucaparib 10 µM, 100% = cells with rucaparib alone) it was 105% (inactive); in assay [13] (at 0.00488 µM, OCI-C5x cells, without rucaparib), 113% (inactive); in assay [13] (at 0.00488 µM, OCI-P5x cells, with rucaparib 20 µM, 100% = cells with rucaparib alone) it was 75% (active); in assay [13] (at 0.00488 µM, OCI-P5x cells, without rucaparib), 74.2% (active). The viability in [13] (at 0.0195 µM, OCI-C5x cells, with rucaparib 10 µM, 100% = cells with rucaparib alone) is 111% (inactive); in assay [13] (at 0.0195 µM, OCI-C5x cells, without rucaparib), 109% (inactive); in assay [13] (at 0.0195 µM, OCI-P5x cells, with rucaparib 20 µM, 100% = cells with rucaparib alone), 72.4% (active); in assay [13] (at 0.0195 µM, OCI-P5x cells, without rucaparib), 76.7% (active); in assay [13] (at 0.0781 µM, OCI-C5x cells, with rucaparib 10 µM, 100% = cells with rucaparib alone) it was 88% (active); in assay [13] (at 0.0781 µM, OCI-C5x cells, without rucaparib) it was 88.8% (active). Moreover, the viability was 51.6% (active) in assay [13] (at 0.0781 µM, OCI-P5x cells, with rucaparib 20 µM, 100% = cells with rucaparib alone); 55% (active) in assay [13] (at 0.0781 µM, OCI-P5x cells, without rucaparib); 73.7% (active) in assay [13] (at 0.313 µM, OCI-C5x cells, with rucaparib 10 µM, 100% = cells with rucaparib alone); 82.7% (active) in [13] (at 0.313 µM, OCI-C5x cells, without rucaparib); 44.7% (active) in [13] (at 0.313 µM, OCI-P5x cells, with rucaparib 20 µM, 100% = cells with rucaparib alone); 53.7% (active) in [13] (at 0.313 µM, OCI-P5x cells, without rucaparib). Also, the viability in [13] (at 1.25 µM, OCI-C5x cells, with rucaparib 10 µM, 100% = cells with rucaparib alone) was 45.5% (active); in [13] (at 1.25 µM, OCI-C5x cells, without rucaparib) it was 78.2% (active); in [13] (at 1.25 µM, OCI-P5x cells, with rucaparib 20 µM, 100% = cells with rucaparib alone), 36.4% (active); in [13] (at 1.25 µM, OCI-P5x cells, without rucaparib) it was 37.4% (active); in [13] (at 5 µM, OCI-C5x cells, with rucaparib 10 µM, 100% = cells with rucaparib alone) it was 41.3% (active); in assay [13] (at 5 µM, OCI-C5x cells, without rucaparib), 52.7% (active). For the same molecule, the viability in assay [13] (at 5 µM, OCI-P5x cells, with rucaparib 20 µM, 100% = cells with rucaparib alone) was 30.4% (active); in [13] (at 5 µM, OCI-P5x cells, without rucaparib), 34.2% (active).
